Laboratory results as given in PubChem BioAssay (Tox21).
Values joined by “and” are separate entries in the source; they are usually repeats but may differ in a detail not shown here. Equal entries are not always repeated. Records with an inconclusive call do not appear. Some compounds were tested as several samples or in several runs, with calls that do not always agree. Active and inactive are the calls of the source. Unless noted, calls follow the shape of the dose curve; as a rule, active = well fitted curve in the direction sought with a large enough effect in the repeat runs; inconclusive = weak or mixed curves; inactive = no such curve, though single readings can be large; an effect the other way counts as inactive or inconclusive.

Columns and labels:
[1] = qHTS assay to identify aromatase inhibitors - cell viability counter screen (AID 743084);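 also: cells stimulated with testosterone during compound exposure; nearly all actives have a fitted effect of over 55% in size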; also: potency is read from the fitted curve at half-maximal effect
[2] = target: Aryl hydrocarbon receptor (Homo sapiens) (UniProt P35869); experiment: qHTS assay to identify small molecule that activate the aryl hydrocarbon receptor (AhR) signaling pathway (AID 743085); also: nearly all actives have a fitted effect of over 15% in size; also: potency is read from the fitted curve at half-maximal effect;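 as to activation: HG2L7.5c1 human HepG2 liver cells with stably integrated DRE-driven firefly reporter; series mostly up to about 70 µM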
Chain of Aryl hydrocarbon receptor (Homo sapiens) (P35869 whole entry, looked up): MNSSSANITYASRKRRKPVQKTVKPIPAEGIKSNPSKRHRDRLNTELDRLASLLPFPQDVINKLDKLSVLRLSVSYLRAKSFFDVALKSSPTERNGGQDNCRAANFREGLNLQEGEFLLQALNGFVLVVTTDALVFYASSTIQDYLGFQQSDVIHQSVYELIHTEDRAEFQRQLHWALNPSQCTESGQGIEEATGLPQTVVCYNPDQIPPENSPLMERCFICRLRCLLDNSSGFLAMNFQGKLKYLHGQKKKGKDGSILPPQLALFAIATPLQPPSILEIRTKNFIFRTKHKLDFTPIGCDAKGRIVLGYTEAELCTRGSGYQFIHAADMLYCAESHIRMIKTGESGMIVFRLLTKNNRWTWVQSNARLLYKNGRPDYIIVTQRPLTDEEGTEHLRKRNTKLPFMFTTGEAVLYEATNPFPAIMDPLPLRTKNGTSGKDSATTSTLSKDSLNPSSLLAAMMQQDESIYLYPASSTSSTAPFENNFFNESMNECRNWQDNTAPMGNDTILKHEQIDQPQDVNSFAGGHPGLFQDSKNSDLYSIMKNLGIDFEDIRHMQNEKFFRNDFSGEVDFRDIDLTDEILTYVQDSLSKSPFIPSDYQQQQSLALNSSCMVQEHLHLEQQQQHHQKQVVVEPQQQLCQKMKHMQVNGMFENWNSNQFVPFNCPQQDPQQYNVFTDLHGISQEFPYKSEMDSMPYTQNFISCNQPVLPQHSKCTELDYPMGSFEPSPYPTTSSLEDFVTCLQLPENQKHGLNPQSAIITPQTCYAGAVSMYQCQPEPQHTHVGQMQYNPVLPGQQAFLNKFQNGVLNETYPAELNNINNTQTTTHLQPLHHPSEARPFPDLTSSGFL
How it was run: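 Reporter assay in engineered HepG2 line HG2L7.5c1, whose plasmid carries twenty dioxin responsive elements upstream of firefly luciferase. Treatment lasted 24 h at 37C; ONE-Glo luminescence gauged induction.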

[3] = qHTS assay to identify small molecule that activate the aryl hydrocarbon receptor (AhR) signaling pathway - cell viability counter screen (AID 743086);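 also: HepG2 liver cells carrying the AhR DRE luciferase reporter; series mostly up to about 70 µM; nearly all actives have a fitted effect of over 45% in size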
How it was run: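 Cytotoxicity counter screen: CellTiter-Fluor signal (30 min, 37 C) in 4000 HepG2 cells/well carrying the DRE-luciferase reporter, following 24 h compound exposure at 37 C.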

[4] = target: Peroxisome proliferator-activated receptor gamma (Homo sapiens) (UniProt P37231); experiment: qHTS assay to identify small molecule agonists of the peroxisome proliferator-activated receptor gamma (PPARg) signaling pathway (AID 743094; active = well fitted activation curve with a large enough effect in the signal ratio in the repeat runs, not every such curve was filed as active; the % refers to the signal ratio; also: potency is read from the fitted curve at half-maximal effect)
Chain of Peroxisome proliferator-activated receptor gamma (Homo sapiens) (P37231 whole entry, looked up): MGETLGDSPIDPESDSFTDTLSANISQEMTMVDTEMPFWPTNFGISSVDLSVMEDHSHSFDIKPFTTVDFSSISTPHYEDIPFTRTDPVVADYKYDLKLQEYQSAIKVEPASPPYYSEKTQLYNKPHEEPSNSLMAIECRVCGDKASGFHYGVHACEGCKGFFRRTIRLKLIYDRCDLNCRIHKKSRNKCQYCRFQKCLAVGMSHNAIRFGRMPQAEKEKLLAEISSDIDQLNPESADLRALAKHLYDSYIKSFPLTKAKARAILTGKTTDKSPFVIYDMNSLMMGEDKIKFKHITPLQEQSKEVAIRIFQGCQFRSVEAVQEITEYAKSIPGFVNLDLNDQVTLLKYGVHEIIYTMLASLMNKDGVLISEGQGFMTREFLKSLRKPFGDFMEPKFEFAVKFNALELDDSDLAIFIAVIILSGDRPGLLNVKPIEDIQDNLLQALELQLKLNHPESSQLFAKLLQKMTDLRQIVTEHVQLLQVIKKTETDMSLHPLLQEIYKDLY
How it was run: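 Reporter activation was scored by fluorescence of cleaved LiveBLAzer B/G substrate (1 h, room temperature) in PPARg-bla HEK293H cells previously treated 17 h at 37C with DMSO-dissolved compounds.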

[5] = qHTS assay to identify small molecule antagonists of the peroxisome proliferator-activated receptor gamma (PPARg) signaling pathway - cell viability counter screen (AID 743194); conditions: Potency: co-treated with 50 nM rosiglitazone unless noted; also: nearly all actives have a fitted effect of over 55% in size; also: potency is read from the fitted curve at half-maximal effect
How it was run: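 Viability was measured as CellTiter-Glo luminescence in GeneBLAzer PPARg UAS-bla HEK293H cells. These cells had been exposed 17 h at 37 C to compounds together with rosiglitazone at 50 nM final, with the beta-lactamase readout taken in the same wells.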

[6] = qHTS assay for small molecule agonists of the antioxidant response element (ARE) signaling pathway (AID 743202; active = well fitted activation curve with a large enough effect in the signal ratio in the repeat runs, not every such curve was filed as active; the % refers to the signal ratio; also: potency is read from the fitted curve at half-maximal effect)
How it was run: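 Beta-lactamase reporter activity, read as fluorescence intensity, reflects ARE/Nrf2 pathway induction in HepG2 cells after 16 h compound exposure at 37 C; substrate loading was 2 h at room temperature.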

[7] = qHTS assay for small molecule agonists of the antioxidant response element (ARE) signaling pathway - cell viability counter screen (AID 743203; calls by dose curve; also: nearly all actives have a fitted effect of over 55% in size; also: potency is read from the fitted curve at half-maximal effect)
How it was run: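 Viability counter screen: stably transfected ARE-bla HepG2 line, 16 hrs compound exposure at 37C/5% CO2, ATP-based CellTiter-Glo luminescence measured in the reporter wells.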

[8] = qHTS assay for small molecule activators of the heat shock response signaling pathway - cell viability counter screen (AID 743209); also: nearly all actives have a fitted effect of over 50% in size
How it was run: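 Viability of HSE-bla HeLa cells is measured with CellTiter-Glo in the wells already used for the reporter read. Compound exposure lasts 5 h at 37 C, and luminescence is read after 30 min at room temperature.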

[9] = qHTS assay for small molecule activators of the heat shock response signaling pathway (AID 743210; active = well fitted activation curve with a large enough effect in the signal ratio in the repeat runs, with a control signal flat, not every such curve was filed as active; the % refers to the signal ratio; also: potency is read from the fitted curve at half-maximal effect;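 as to activation: HeLa cells with beta-lactamase reporter driven by heat shock elements; series mostly up to about 63 µM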)
How it was run: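 Fluorescence from a cleaved B/G FRET substrate (2.5 h, room temp) reports HSE-driven beta-lactamase in HeLa cells treated 5 h at 37 C with DMSO-dissolved compounds.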

Measured: Potency

Cc1cc(Cl)ccc1OCCCC(=O)O
inactive: all assays above

COC(=O)c1sccc1S(=O)(=O)NC(=O)Nc1nc(C)nc(OC)n1
not listed: [5]
inactive: all other assays above

Nc1c(Cl)cc([N+](=O)[O-])cc1Cl
inactive: all assays above

c1nc[nH]n1
inactive: all assays above

O=[N+]([O-])c1c(Cl)c(Cl)c(Cl)c(Cl)c1Cl
active: [6] 24.2 µM | [7] 19.3 µM
inactive: all other assays above

Oc1cc(Cl)c(Cl)cc1Cl
not listed: [6]
inactive: all other assays above

CC(C)Oc1cc(-n2nc(C(C)(C)C)oc2=O)c(Cl)cc1Cl
active: [1] 27.3 µM
inactive and 34.4 µM (active): [7]
not listed: [6] | [9]
inactive: all other assays above

CCCCC(CC)COC(=O)c1ccc(C(=O)OCC(CC)CCCC)c(C(=O)OCC(CC)CCCC)c1 (configuration not stated)
inactive: all assays above

CC(O)CCO (configuration not stated)
inactive: all assays above

c1ccc(P(c2ccccc2)c2ccccc2)cc1
inactive and 3.34 µM (active): [9]
not listed: [6]
inactive: all other assays above

COP(=S)(OC)Oc1cc(Cl)c(Cl)cc1Cl
inactive and 30.4 µM (active): [2]
inactive: all other assays above

N#CC(Br)Br
active: [6] 34.2 µM
inactive: all other assays above

CCOc1cc(Oc2ccc(C(F)(F)F)cc2Cl)ccc1[N+](=O)[O-]
not listed: [6]
inactive: all other assays above

CCN(N=O)C(N)=O
inactive: all assays above

CCN(CC)C(=O)/C(Cl)=C(\C)OP(=O)(OC)OC
not listed: [9]
inactive: all other assays above

O=S(=O)(Oc1ccc(Cl)cc1)c1ccc(Cl)cc1
inactive: all assays above

CC(C)(C)c1ccccc1O
not listed: [6]
inactive: all other assays above

Cc1c(COC(=O)[C@@H]2[C@H](/C=C(\Cl)C(F)(F)F)C2(C)C)cccc1-c1ccccc1
inactive: all assays above

O=P(O)(O)CCCl
inactive: all assays above

CNC(=O)Oc1cccc2c1OC(C)(C)O2
not listed: [6]
inactive: all other assays above

CCCCN(CCCC)N=O
inactive: all assays above

CCCCCCCCOC(=O)c1ccccc1C(=O)OCCCCCCCC
inactive and 54.8 µM (active): [4]
inactive: all other assays above

CCOC(=O)C(C)OC(=O)c1cc(Oc2ccc(C(F)(F)F)cc2Cl)ccc1[N+](=O)[O-] (configuration not stated)
not listed: [6] | [9]
inactive: all other assays above

O=C(Nc1ccc(Br)cc1)c1cc(Br)cc(Br)c1O
inactive: [1] | [3] | [4]
active: [2] 5.31 µM and 3.42 µM and 3.06 µM | [5] 488 nM and 245 nM and 3.76 µM | [7] 34.2 µM and 9.69 µM and 13.3 µM
